Results on one molecule are retold here after the supplement of paper PMC8728848.

About 410 targets per protein were measured; listed, in parts, are those with the strongest signals and a random draw of the rest.

What all share (assay): glycan array binding signal (z-score within array); higher = stronger binding
Conditions in all cases: glycan notation: IUPAC condensed, linker removed

The target of assay [1] is Gal(b1-4)GlcNAc(b1-3)Gal(b1-4)GlcNAc(b1-3)Gal(b1-4)GlcNAc(b1-2)Man(a1-3)[Gal(b1-4)GlcNAc(b1-3)Gal(b1-4)GlcNAc(b1-3)Gal(b1-4)GlcNAc(b1-2)Man(a1-6)]Man(b1-4)GlcNAc(b1-4)GlcNAc. Summed up:
(§1)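 The Consortium for Functional Glycomics database supplied 3228 glycan arrays, of which those lacking an available protein sequence were dropped. The binding signal, a within-array Z-score, was averaged across arrays of the same protein sequence and across linkers. Negative scores can be read as non-binding.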

Assay [2] deals with Gal(b1-4)GlcNAc(b1-3)Gal(b1-4)GlcNAc(b1-3)Gal(b1-4)GlcNAc(b1-3)Gal(b1-4)GlcNAc(b1-3)Gal(b1-4)GlcNAc(b1-2)Man(a1-3)[Gal(b1-4)GlcNAc(b1-3)Gal(b1-4)GlcNAc(b1-3)Gal(b1-4)GlcNAc(b1-3)Gal(b1-4)GlcNAc(b1-3)Gal(b1-4)GlcNAc(b1-2)Man(a1-6)]Man(b1-4)GlcNAc(b1-4)GlcNAc. Summed up: as §1
Assay [3] deals with Gal(b1-4)GlcNAc(b1-3)[Fuc(a1-3)GlcNAc(b1-6)]Gal(b1-4)Glc. Summed up:
as §1

Assay [4] has as its target Gal6S(b1-4)Glc. In short, it runs like this:
as §1

The target in assay [5] is GalNAc(b1-4)GlcNAc(b1-2)Man(a1-3)[GalNAc(b1-4)GlcNAc(b1-2)Man(a1-6)]Man(b1-4)GlcNAc(b1-4)GlcNAc. In short, it runs like this: as §1
For assay [6], the target named is GalNAc(b1-6)GalNAc. In short, it runs like this:
as §1

For assay [7], the target named is GalNAc6S(b1-4)GlcNAc. Summed up: as §1
Assay [8] has as its target Glc(a1-6)Glc(a1-6)Glc(a1-6)Glc. In short, it runs like this: as §1
For assay [9], the target named is GlcNAc(a1-4)Gal(b1-3)GlcNAc. Summed up: as §1
The target in assay [10] is GlcNAc(b1-2)Man(a1-3)[GlcNAc(b1-4)][GlcNAc(b1-2)Man(a1-6)]Man(b1-4)GlcNAc(b1-4)[Fuc(a1-6)]GlcNAc. In short, it runs like this: as §1
Assay [11] deals with GlcNAc(b1-3)Gal(b1-4)GlcNAc. In short, it runs like this: as §1
In assay [12] the target is GlcNAc(b1-3)Gal(b1-4)GlcNAc(b1-6)[GlcNAc(b1-3)Gal(b1-3)]GalNAc. In short, it runs like this:
as §1

Assay [13] concerns the target GlcNAc(b1-3)[GlcNAc(b1-6)]GalNAc. Summed up:
as §1

In assay [14] the target is GlcNAc(b1-6)GalNAc. Summed up:
as §1

Assay [15] concerns the target Kdn(a2-3)Gal(b1-4)[Fuc(a1-3)]GlcNAc. Summed up:
as §1

For assay [16], the target named is Neu5Ac(a2-3)Gal(b1-4)GlcNAc(b1-3)Gal(b1-4)GlcNAc(b1-3)Gal(b1-4)GlcNAc(b1-2)Man(a1-3)[Neu5Ac(a2-3)Gal(b1-4)GlcNAc(b1-3)Gal(b1-4)GlcNAc(b1-3)Gal(b1-4)GlcNAc(b1-2)Man(a1-6)]GalNAc. In short, it runs like this:
as §1

The target in assay [17] is Neu5Ac(a2-3)Gal(b1-4)GlcNAc(b1-3)Gal(b1-4)GlcNAc(b1-3)GalNAc. In short, it runs like this: as §1
Assay [18] deals with Neu5Ac(a2-3)Gal(b1-4)[Fuc(a1-3)]GlcNAc(b1-2)Man. In short, it runs like this:
as §1

The target of assay [19] is Neu5Ac(a2-6)Gal(b1-4)GlcNAc(b1-2)Man(a1-3)[GlcNAc(b1-2)Man(a1-6)]Man(b1-4)GlcNAc(b1-4)GlcNAc. In short, it runs like this: as §1
The target in assay [20] is Neu5Ac(a2-6)Gal(b1-4)GlcNAc(b1-2)Man(a1-3)[GlcNAc(b1-4)][Neu5Ac(a2-6)Gal(b1-4)GlcNAc(b1-2)Man(a1-6)]Man(b1-4)GlcNAc(b1-4)GlcNAc. In short, it runs like this: as §1
Assay [21] addresses Neu5Ac(a2-6)Gal(b1-4)GlcNAc(b1-2)Man(a1-3)[Neu5Ac(a2-3)Gal(b1-4)GlcNAc(b1-2)Man(a1-6)]Man(b1-4)GlcNAc(b1-4)GlcNAc. In short, it runs like this:
as §1

Assay [22] concerns the target Neu5Ac9Ac(a2-3)Gal(b1-4)GlcNAc. In short, it runs like this: as §1
Assay [23] concerns the target Neu5Gc(a2-3)Gal(b1-4)[Fuc(a1-4)]GlcNAc. Summed up:
as §1

B1: MGL1 (Mus musculus), P49300 (protein)
chain: MIYENLQNSRIEEKTQEPGKAPSQSFLWRILSWTHLLLFSLGLSLLLLVVVSVIGSQNSQLRRDLGTLRATLDNTTSKIKAEFQSLDSRADSFEKGISSLKVDVEDHRQELQAGRDLSQKVTSLESTVEKREQALKTDLSDLTDHVQQLRKDLKALTCQLANLKNNGSEVACCPLHWTEHEGSCYWFSESEKSWPEADKYCRLENSHLVVVNSLEEQNFLQNRLANVVSWIGLTDQNGPWRWVDGTDFEKGFKNWAPLQPDNWFGHGLGGGEDCAHITTGGPWNDDVCQRTFRWICEMKLAKES
Consider B1, for which the “glycan array binding signal (z-score)” value in assay [1] was 3.01; in assay [2] it was 2.31; in assay [3] it was 4.54; in [4], 0.208; in assay [5] it was 0.218; in [6] it was -0.374. Moreover, the “glycan array binding signal (z-score)” value is 0.509 in [7]; -0.085 in [8]; 0.26 in [9]; 0.417 in [10]; 0.138 in assay [11]; -0.907 in [12]. The “glycan array binding signal (z-score)” value in assay [13] is -0.368; in assay [14] it was 0.042; in assay [15], 0.025; in assay [16], 3.39; in assay [17], -0.308; in assay [18] it was -0.66. The “glycan array binding signal (z-score)” value in assay [19] was -0.089; in [20], -0.48; in assay [21], -0.988; in [22], -0.495; in assay [23], -0.153.
